Compound activity: PubChem, several laboratories
This is a sample that favours compounds with a hit; in the whole collection about 6.7% have one here.
BoNT A protease = BoNT/A light chain protease inhibitors, primary screen, biochemical, flow cytometry, MLPCN library; AID 588499, 2011; inhibition, % at 10 µM; 360,000 compounds, 0.17% hits; multiplex microsphere protease substrate cleavage
BoNT-F LC inh = BoNT/F light chain protease inhibitors, primary screen, biochemical, flow cytometry, MLPCN library | Botulinum neurotoxin type F light chain protease (Clostridium botulinum) | Multiplex microsphere protease cleavage assay | inhibition, % at 10 µM | 360,000 compounds, 0.22% hits | AID 588497, 2011; in the data active = inhibition above about 35%, passing the limit was not always enough; inconclusive = no clear call, values can overlap the other calls
FBA Mtb inh = Mtb FBA enzyme inhibitors, primary screen, biochemical, fluorescence, strain H37Rv. Fructose-bisphosphate aldolase (Mycobacterium tuberculosis (strain ATCC 25618 / H37Rv)), …. purified M. tuberculosis FBA, fluorescence read-out. inhibition, % at 1 µM. 360,000 compounds, 2.3% hits; in the data active = inhibition above about 27%
Autofluor counter = counter-screen for toxin protease inhibitors: compound fluorescence. 360,000 compounds, 3.1% hits. fluorescence intensity (concentration not given with the values). compound autofluorescence counterscreen, microsphere flow cytometry; hits give high values. AID 624483; in the data active = fluorescence intensity above about 16000; inconclusive = no clear call, values can overlap the other calls
GDH-TPI inh = GDH-TPI coupling enzyme inhibitors, primary screen, artefact control for M. tuberculosis FBA inhibitor project, biochemical, absorbance, full deck. GDH-TPI coupled enzyme counterscreen, NADH absorbance. inhibition, % at 4.8 µM. 360,000 compounds, 1.2% hits. AID 588335, 2011; in the data active = inhibition above about 30%
Anthrax LF inh2 = Bacillus anthracis LF protease inhibitors, primary screen, biochemical, multiplex microsphere, MLPCN library. multiplex microsphere protease cleavage assay. inhibition, % at 10 µM. 360,000 compounds, 0.12% hits
Hits are given with their value; . = inactive; ? = inconclusive; / = not tested or not shown; + = active, no number. Rule as the data show it, unless noted: active = inhibition above about 30%; inconclusive = no clear call, values can overlap the other calls; inactive = below that.

SMILES	BoNT A protease	BoNT-F LC inh	FBA Mtb inh	Autofluor counter	GDH-TPI inh	Anthrax LF inh2
N=c1c2c(-c3ccccc3)c(-c3ccccc3)n(Cc3ccccc3)c2ncn1CCO	?	.	.	22944	.	.
Nc1nc2ccc(O)cc2s1	.	.	.	?	.	.
CC(C)C(NC(=O)c1cccs1)c1nnc(SCC(=O)Nc2nccs2)n1C (stereo not drawn)	.	.	.	21406	.	.
CCC1CCCCN1C(=O)c1cc(-c2ccc(Cl)c(Cl)c2)on1 (stereo not drawn)	?	.	.	25388	.	.
Cc1cc(C(=O)N/N=C/c2sccc2C)no1	.	.	.	.	.	.
COc1ccc([C@H]2CC(=O)C=C(c3ccc(NC(C)=O)cc3)C2)cc1OC	.	.	.	.	37	.
Cc1cc(Br)ccc1N1C(=O)CC(=O)NC1=O	.	.	.	20409	.	.
CCNC(=S)NNC(=O)c1cc(C)on1	.	.	.	21335	.	.
Cc1cc(C(=O)NNC(=S)NCC2CCCO2)cs1 (stereo not drawn)	.	.	.	19574	.	.
CC(NC(=O)c1ccco1)C(=O)OCc1cccc(Cl)c1 (stereo not drawn)	.	.	.	25194	.	.
CC(=O)NCCc1nc2ccccc2n1Cc1ccc(Cl)cc1	.	.	.	.	.	.
CCCNC(=O)CN1C(=O)c2ccccc2Sc2ncccc21	.	.	.	.	.	30
CC(C)NS(=O)(=O)c1ccc(OCC(=O)NCCC2=CCCCC2)cc1	.	.	.	.	.	.
CCCCC1CC1C(=O)Nc1ccc(OC)c(OC)c1 (stereo not drawn)	.	.	.	16567	.	.
Cc1ccc(Cl)cc1NC(=O)C1CCCN(S(=O)(=O)c2c(C)noc2C)C1 (stereo not drawn)	.	.	.	.	.	.
CCOC(=O)c1ccc(N2CN=C3SCC(=O)N3C2)cc1	?	.	.	23262	.	.
CCCCSc1nc2sc3c(c2c(=O)n1-c1ccc(C)cc1)CCN(C)C3	.	.	.	.	.	.
Cc1cc(NC(=O)c2ccccc2Cl)no1	.	.	.	.	.	.
Cc1[nH]n(-c2ccccc2)c(=O)c1C=Nc1ccc2[nH]c(=O)[nH]c2c1	.	.	.	.	.	.
CC1CCN(S(=O)(=O)N2CCCC(C(=O)NCc3ccccc3Cl)C2)CC1 (stereo not drawn)	.	.	.	.	.	.
COc1cccc(CC(=S)N2CCOCC2)c1	.	.	.	.	.	.
O=C(NCc1ccco1)c1cccc(-c2ccc3nccn3c2)c1	.	.	.	.	.	.
COc1ccc(CCC(=O)Nc2nccs2)cc1OC	.	.	.	.	.	.
S=C(NCc1cccs1)Nc1cccc(Cl)c1	.	.	.	18567	.	.
COc1cc(N2CCOCC2)ncn1	?	.	.	23005	.	.
SMILES	BoNT A protease	BoNT-F LC inh	FBA Mtb inh	Autofluor counter	GDH-TPI inh	Anthrax LF inh2
CC(C)(C)NC(=O)CN(C(=O)CCN1CCCc2ccccc21)C(C)(C)C	.	.	.	20626	.	.
N#C/C(=C(/O)CN1CCOCC1)c1nc2ccccc2s1	.	.	.	.	39	.
C/C=C/Cn1c(Br)nc2c1c(=O)[nH]c(=O)n2C	.	.	.	22506	.	.
COc1ccc(NC(C)=O)cc1NC(=O)CSc1nnc(-c2ccncc2)n1C	?	.	.	21036	.	.
O=C(CCC(=O)c1cccs1)NCc1ccc(Cl)cc1	.	.	.	.	.	.
Clc1cccc(-c2nc3nc4ccccc4nc3n2Cc2ccccc2)c1	.	.	.	.	.	.
Cc1cc(C)nc(NS(=O)(=O)c2ccc(Br)s2)c1	.	.	.	.	.	.
Nc1nnc(-c2ccc(F)cc2)s1	.	.	.	.	.	.
Cc1c(OCC(=O)NCc2ccncc2)ccc2c3c(c(=O)oc12)CCCC3	.	.	.	.	.	.
COc1cc(CN2CCN(Cc3ccc([N+](=O)[O-])cc3)CC2)c([N+](=O)[O-])cc1OC	.	.	.	.	.	.
CC1CCCC(C)N1C(=O)COC(=O)c1ccco1 (stereo not drawn)	.	.	.	.	.	.
O=C(CCS(=O)(=O)c1ccc(Br)s1)NCc1ccc2c(c1)OCO2	?	.	.	22950	.	.
CCCCOC(=O)CCCN1C(=O)/C(=C2\SC(=S)N(CCCC(=O)OCCCC)C2=O)SC1=S	65.3	.	.	.	.	45.2
CC1CCc2cccc3c2N1c1cc(C#N)c(C#N)cc1O3 (stereo not drawn)	.	.	.	23863	.	.
COc1cccc(NC(=O)CSCC(=O)O)c1	.	.	.	17067	.	.
COc1cc2c(cc1OC)-c1cc(Nc3cccc(F)c3)nc(=O)n1CC2	.	.	.	.	33.8	.
Cc1ccccc1NC(=S)NNC(=O)c1ccco1	.	.	.	.	.	.
CC(=O)OCc1c(C(F)(F)F)nn(C)c1Oc1ccccc1	.	.	.	17428	.	.
CCN1C(=O)c2ccccc2Sc2ccc(C(=O)N3CCC4(CC3)OCCO4)cc21	.	.	.	.	.	.
O=C1/C(=C\c2ccccc2)SC(=S)N1CCC(=O)N1CCCCC1CCO (stereo not drawn)	.	.	.	.	.	.
C=C(C)C1CC=C(C)/C(=N/NC(=O)c2ccc(NC(=O)CC)cc2)C1 (stereo not drawn)	?	.	.	17225	.	.
C=CCn1c(C)cc(-c2csc(NC(=O)C3CCN(c4ncnc5sc(C)c(C)c45)CC3)n2)c1C	.	.	.	.	.	.
O=C(O)CSc1nc(C(F)(F)F)cc(=O)n1-c1ccccc1	.	.	.	.	.	.
O=C(Nc1ccc(Oc2ccccc2)cc1)C1CCCN(c2ncccn2)C1 (stereo not drawn)	.	.	.	21093	.	.
CCOc1cc(/C=C/C(=O)c2ccc3c(c2)OCCO3)ccc1OCC(=O)N(C)C	.	.	.	.	.	.
SMILES	BoNT A protease	BoNT-F LC inh	FBA Mtb inh	Autofluor counter	GDH-TPI inh	Anthrax LF inh2
Cc1[nH]c(=O)c(C#N)c2c1CCCC2	.	.	.	22068	.	.
Cn1c(=O)c2c(nc(Br)n2Cc2ccccc2Cl)n(C)c1=O	.	.	.	.	.	.
Cn1c(/C(C#N)=C/c2ccncc2)nc2ccccc21	.	.	.	.	.	.
CCN(CC)CCNc1ccnc2cc(Cl)ccc12	.	.	.	20811	.	.
COc1ccc(NS(=O)(=O)c2cccc(C(=O)NN=Cc3cc(Br)c(O)c(Br)c3)c2)cc1	.	.	.	.	41.0	.
O=C1CN(S(=O)(=O)c2cc(Cl)ccc2Cl)CCN1	.	.	.	.	.	.
